According to PubChem BioAssay (NCATS):
Values joined by “and” are separate entries in the source; they are usually repeats but may differ in a detail not shown here. Equal entries are not always repeated. Inconclusive results are not listed. Active and inactive are the calls of the source. The call rests on the fitted dose curve; in most records, active means well fitted curve in the direction sought with a large enough effect; inconclusive means small, poorly fitted or top-dose-only effect, or another doubt; inactive means no such curve, though single readings can be large or run the other way.

Target: T1, Hexokinase-4 (Homo sapiens) + Glucokinase regulatory protein (Homo sapiens) (UniProt P35557+Q14397)
T1 sequence (P35557 whole entry, looked up): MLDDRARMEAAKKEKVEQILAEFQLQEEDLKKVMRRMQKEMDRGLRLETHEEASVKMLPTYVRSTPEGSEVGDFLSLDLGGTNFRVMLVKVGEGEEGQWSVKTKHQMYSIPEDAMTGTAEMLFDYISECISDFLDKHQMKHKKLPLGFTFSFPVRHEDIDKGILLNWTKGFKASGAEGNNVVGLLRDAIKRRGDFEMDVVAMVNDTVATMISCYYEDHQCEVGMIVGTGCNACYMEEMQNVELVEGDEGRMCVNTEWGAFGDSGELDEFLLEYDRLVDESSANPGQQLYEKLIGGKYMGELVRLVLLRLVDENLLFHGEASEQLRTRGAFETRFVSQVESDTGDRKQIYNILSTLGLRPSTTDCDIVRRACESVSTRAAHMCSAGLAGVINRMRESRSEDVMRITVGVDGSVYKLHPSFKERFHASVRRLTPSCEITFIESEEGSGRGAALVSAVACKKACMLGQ
T1 sequence (Q14397 whole entry, looked up): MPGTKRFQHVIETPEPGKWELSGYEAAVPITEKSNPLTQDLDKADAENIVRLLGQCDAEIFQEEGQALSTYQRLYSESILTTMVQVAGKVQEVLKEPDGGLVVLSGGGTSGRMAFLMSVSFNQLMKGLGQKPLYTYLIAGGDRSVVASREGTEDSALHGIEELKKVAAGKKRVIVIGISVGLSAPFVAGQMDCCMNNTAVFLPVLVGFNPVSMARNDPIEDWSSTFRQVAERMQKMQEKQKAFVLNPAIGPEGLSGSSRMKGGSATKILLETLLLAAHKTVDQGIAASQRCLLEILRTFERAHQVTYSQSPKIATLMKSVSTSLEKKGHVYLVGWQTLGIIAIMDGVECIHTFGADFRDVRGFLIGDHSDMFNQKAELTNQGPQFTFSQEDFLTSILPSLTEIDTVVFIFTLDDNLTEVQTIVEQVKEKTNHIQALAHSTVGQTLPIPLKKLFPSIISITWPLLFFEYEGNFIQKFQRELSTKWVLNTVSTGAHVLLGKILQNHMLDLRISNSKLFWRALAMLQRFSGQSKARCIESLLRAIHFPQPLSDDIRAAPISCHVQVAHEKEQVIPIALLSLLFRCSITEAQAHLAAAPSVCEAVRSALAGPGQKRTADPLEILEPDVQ
Assay: qHTS assay for inhibitors of recombinant human GCK-GKRP interaction: ADP-Glo assay (AID 743206);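 further: plate controls were DMSO plus enzyme for no effect and no enzyme for full effect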
Settings: ADP-Glo luminescence, 60 min, 0% = vehicle-only wells with enzyme present; series mostly up to 76.9 µM; activity, positive = activation: at the top concentration
How it was run: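 Pin-transferred compounds meet a 15 nM GST-GCK/15 nM FLAG-GKRP/2 uM S6P mix (dispense concentrations). ATP is then added to 0.4 mM final with 5 mM glucose, and the reaction runs 60 min at room temperature. ADP is quantified luminescently.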

Question: With `CSc1ccc2c(c1)C(N1CCN(C)CC1)Cc1ccccc1S2` (stereo unspecified) as the molecule, how does the “activity, positive = activation” value read?
Answer: 5.89% (inactive)

Question: For `CN(C)CCC=C1c2ccccc2CCc2ccccc21`, which “activity, positive = activation” value is on record?
Answer: 4.13% (inactive)

Question: With `CN(C)CCCN1c2ccccc2Sc2ccc(Cl)cc21` as the molecule, how does the “activity, positive = activation” value read?
Answer: -1.31% (inactive)

Question: With `OCc1cc(C(O)CNCCCCCCOCCCCc2ccccc2)ccc1O` (stereo unspecified) as the molecule, how does the “activity, positive = activation” value read?
Answer: -1.25% (inactive)

Target: T1, Hexokinase-4 (Homo sapiens) + Glucokinase regulatory protein (Homo sapiens)
Assay: qHTS assay for inhibitors of recombinant human GCK-GKRP interaction: HTRF assay (AID 743207);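 further: 0% = DMSO with GCK present and -100% = DMSO wells lacking GCK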
Settings: recombinant GCK-GKRP HTRF binding, 60 min, with sorbitol-6-phosphate; series mostly up to 57.5 µM; activity change, negative = inhibition: at the top concentration
How it was run: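 HTRF read-out (ex 320 nm; 615/665 nm emission) after 60 min RT equilibration of 5 nM GST-GCK, 5 nM FLAG-GKRP, 2 uM S6P, compound and anti-FLAG/anti-GST detection antibodies; signal normalized between DMSO wells with and without GCK.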

Question: With `CSc1ccc2c(c1)C(N1CCN(C)CC1)Cc1ccccc1S2` (stereo unspecified) as the molecule, how does the “activity change, negative = inhibition” value read?
Answer: -26.8% (inactive)

Question: For `CN(C)CCC=C1c2ccccc2CCc2ccccc21`, which “activity change, negative = inhibition” value is on record?
Answer: -6.29% (inactive)

Question: Which “activity change, negative = inhibition” value does the source give for `CN(C)CCCN1c2ccccc2Sc2ccc(Cl)cc21` here?
Answer: -4.23% (inactive)

Question: For `OCc1cc(C(O)CNCCCCCCOCCCCc2ccccc2)ccc1O` (stereo unspecified), which “activity change, negative = inhibition” value is on record?
Answer: -4.56% (inactive)

Test system: not listed separately
Assay: qHTS Assay for Identifying Gametocytocidal Compounds (AID 743244); further: potency means the concentration at half of the fitted maximal effect;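 on max response: on the % scale 0 is the no-effect control and ±100 the full control effect; actives lower the fluorescent signal which means gametocytes are killed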
Settings: P. falciparum 3D7 stage III-V gametocytes, alamarBlue, 72 h; max response: hits give low values
How it was run: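 In this qHTS viability screen, late-stage 3D7 gametocytes are incubated with compound for 72 h, then with alamarBlue for 24 h; reduced resorufin fluorescence marks killing.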

Question: Which max response does the source give for `C[C@H](NC(CCc1ccccc1)C(=O)O)C(=O)N1CCC[C@H]1C(=O)O` (stereo partly specified) here?
Answer: 7.34% (inactive)

Question: With `CSc1ccc2c(c1)C(N1CCN(C)CC1)Cc1ccccc1S2` (stereo unspecified) as the molecule, how does the Potency read?
Answer: 12.6 µM (active)

Question: For `C[C@H]1O[C@@H](n2cc(F)c(=O)[nH]c2=O)[C@H](O)[C@@H]1O`, which max response is on record?
Answer: 0.485% (inactive)

Question: Which max response does the source give for `Cc1ncc([N+](=O)[O-])n1CC(O)CCl` (stereo unspecified) here?
Answer: 22.3% (inactive)

Question: With `CCCOC(=O)c1ccccc1` as the molecule, how does the max response read?
Answer: -2.44% (inactive)

Question: For `Nc1ccc(S(=O)(=O)Nc2ccc(Cl)nn2)cc1`, which max response is on record?
Answer: 13.8% (inactive) and 15.1% (inactive)

Question: For `C[C@@H]1C[C@H]2[C@@H]3C[C@H](F)C4=CC(=O)C=C[C@]4(C)[C@@]3(F)[C@@H](O)C[C@]2(C)[C@@]1(O)C(=O)CO`, which max response is on record?
Answer: 2.1% (inactive)

Question: With `O=C(O)CN1C(=O)c2cccc3cccc(c23)C1=O` as the molecule, how does the max response read?
Answer: 0.25% (inactive)

Question: With `C[C@@H](O)[C@H](N)C(=O)O` as the molecule, how does the max response read?
Answer: 6.39% (inactive)

Question: Which max response does the source give for `C[C@H]1O[C@H](O[C@H]2[C@H](O)[C@@H](O)[C@@H](O[C@H]3[C@H](O)[C@@H](O)[C@H](O)O[C@@H]3CO)O[C@@H]2CO)[C@H](O)[C@@H](O)[C@@H]1N[C@H]1C=C(CO)[C@@H](O)[C@H](O)[C@H]1O` here?
Answer: 2.05% (inactive)

Question: With `N[C@H]1C(O)O[C@H](CO)[C@@H](O)[C@@H]1O` (stereo partly specified) as the molecule, how does the max response read?
Answer: -9.09% (inactive)

Question: For `COc1ccc(S(=O)(=O)Nc2nnc(CC(C)C)s2)cc1`, which max response is on record?
Answer: 7.52% (inactive) and 10.3% (inactive)

Question: For `Nc1nc2c(ncn2CCC(CO)CO)c(=O)[nH]1`, which max response is on record?
Answer: -1.67% (inactive)

Question: Which max response does the source give for `CCC(=O)c1ccc(O)cc1` here?
Answer: -0.113% (inactive)

Question: With `CCCCc1ncc(/C=C(\Cc2cccs2)C(=O)O)n1Cc1ccc(C(=O)O)cc1` as the molecule, how does the max response read?
Answer: -3.3% (inactive)

Question: With `C[C@]12CC[C@@H]3c4ccc(O)cc4CC[C@H]3[C@@H]1CC[C@@H]2OC(=O)CCC1CCCC1` as the molecule, how does the max response read?
Answer: -9.98% (inactive) and 14% (inactive)

Question: For `Cc1cc2c(cc1S(N)(=O)=O)S(=O)(=O)CCC2`, which max response is on record?
Answer: 20.4% (inactive)

Question: Which max response does the source give for `CCn1cc(C(=O)O)c(=O)c2cnc(N3CCNCC3)nc21` here?
Answer: 12.2% (inactive)

Question: For `Oc1ccc(C(O)CNCCCCCCNCC(O)c2ccc(O)c(O)c2)cc1O` (stereo unspecified), which max response is on record?
Answer: -5.82% (inactive)

Question: With `CN(C)CCCO[C@@H]1[C@H]2OC(C)(C)O[C@H]2O[C@@H]1C(O)CO` (stereo partly specified) as the molecule, how does the max response read?
Answer: -6.36% (inactive)

Question: With `O=C(O)c1ccccn1` as the molecule, how does the max response read?
Answer: -0.573% (inactive)

Question: With `CC(C)(O)c1ccccc1CC[C@@H](SCC1(CC(=O)O)CC1)c1cccc(/C=C/c2ccc3ccc(Cl)cc3n2)c1` as the molecule, how does the max response read?
Answer: -7.08% (inactive)

Question: With `O=Cc1ccccc1C=O` as the molecule, how does the max response read?
Answer: -3.58% (inactive)

Question: With `O=c1[nH]cnc2c1ncn2[C@@H]1O[C@H](CO)[C@@H](O)[C@H]1O` as the molecule, how does the max response read?
Answer: 5.28% (inactive)

Question: For `OCc1cc(C(O)CNCCCCCCOCCCCc2ccccc2)ccc1O` (stereo unspecified), which Potency is on record?
Answer: 10 µM (active)

Question: Which max response does the source give for `CCOC(CN1CCN(CC(C)C(=O)c2ccccc2)CC1)c1ccccc1` (stereo unspecified) here?
Answer: 18.2% (inactive)

Question: With `CCOc1nc2cccc(C(=O)O)c2n1Cc1ccc(-c2ccccc2-c2nn[nH]n2)cc1` as the molecule, how does the max response read?
Answer: 5.7% (inactive)

Question: Which max response does the source give for `O=C1NC(=O)[C@@]2(CCOc3ccc(F)cc32)N1` here?
Answer: -2.96% (inactive)

Question: Which max response does the source give for `NCC(=O)CCC(=O)O` here?
Answer: 0.855% (inactive)

Question: For `Cn1c(=O)c2c(ncn2CC2OCCO2)n(C)c1=O`, which max response is on record?
Answer: 2.6% (inactive)

Question: For `C[C@H](N)[C@H](O)c1cccc(O)c1`, which max response is on record?
Answer: 5.58% (inactive)

Question: With `Nc1ccc(S(=O)(=O)Nc2ccccc2)cc1` as the molecule, how does the max response read?
Answer: -2.25% (inactive)

Question: With `NC(CSCC(=O)O)C(=O)O` (stereo unspecified) as the molecule, how does the max response read?
Answer: -8.42% (inactive)
